# A3A deaminase: APOBEC3A ssDNA deaminase inhibitors, primary screen, selectivity assay for APOBEC3G inhibitor project, biochemical, FAM/TAMRA oligo cleavage fluorescence. recombinant A3A, FAM/TAMRA ssDNA deamination fluorescence. DNA dC->dU-editing enzyme APOBEC-3A (Homo sapiens), P31941. inhibition, % at 20 µM. AID 493011, 2011. actives 0.41% (n = 330,000);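 active = at least 40% inhibition at 20 µM here, with at most 30% in a related deaminase screen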;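 also: plate controls were A3A with DMSO for no effect and wells lacking A3A enzyme for full effect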
# ADAM17 inh: ADAM17 inhibitors, primary screen, biochemical, QFRET. AID 720648, 2013. Disintegrin and metalloproteinase domain-containing protein 17 (Homo sapiens), P78536. actives 0.83% (n = 370,000). inhibition, % at 6.95 µM. recombinant ADAM17, EDANS/DABCYL FRET peptide cleavage;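 active = inhibition above the mean of compounds lying between control limits plus 3 SD, set per campaign, cut at about 8.5% in these data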;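 also: 0% = DMSO-only wells as the low control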
# ADAM10 inh: human ADAM10 inhibitors, primary screen, biochemical, QFRET, HTS | Disintegrin and metalloproteinase domain-containing protein 10 (Homo sapiens), O14672 | recombinant ADAM10, EDANS/DABCYL FRET peptide cleavage, 3 h | inhibition, % at 7 µM | actives 0.62% (n = 370,000) | AID 720582, 2013;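 active = inhibition above a per-campaign cutoff equal to the mean of compounds falling between control-based bounds plus 3 SD, cut at about 20% in these data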;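 also: 0% = DMSO wells while the 100% control is not disclosed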
# Target sequence (O14672 214-748 limits assumed): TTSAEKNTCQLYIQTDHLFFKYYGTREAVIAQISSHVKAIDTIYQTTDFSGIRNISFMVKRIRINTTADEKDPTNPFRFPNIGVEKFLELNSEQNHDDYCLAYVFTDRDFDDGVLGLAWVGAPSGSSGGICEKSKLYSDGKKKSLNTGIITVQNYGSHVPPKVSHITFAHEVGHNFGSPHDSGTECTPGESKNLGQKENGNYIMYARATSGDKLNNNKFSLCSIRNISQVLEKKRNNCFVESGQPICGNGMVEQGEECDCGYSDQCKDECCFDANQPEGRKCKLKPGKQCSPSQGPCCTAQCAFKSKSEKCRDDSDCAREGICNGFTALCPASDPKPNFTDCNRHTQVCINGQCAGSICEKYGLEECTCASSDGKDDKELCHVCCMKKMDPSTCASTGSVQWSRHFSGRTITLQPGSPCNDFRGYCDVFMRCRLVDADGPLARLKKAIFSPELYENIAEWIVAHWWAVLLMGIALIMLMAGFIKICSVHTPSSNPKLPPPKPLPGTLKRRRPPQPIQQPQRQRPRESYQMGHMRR
# A3G deaminase: APOBEC3G DNA deaminase inhibitors, primary screen, biochemical, fluorescence, single-stranded DNA substrate, uHTS. inhibition, % at 20 µM. AID 493012, 2011. recombinant A3G, ssDNA deamination FAM/TAMRA fluorescence. actives 0.28% (n = 330,000);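 active = inhibition of at least 40% at 20 µM, with no more than 30% in the related APOBEC3A deaminase screen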;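 also: plate controls were DMSO wells with A3G for no effect and wells lacking A3G enzyme for full effect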
# CendR NRP1 mod: modulators of CendR peptide binding to NRP-1, primary screen, biochemical, fluorescence polarization, uHTS; Neuropilin-1 (Homo sapiens), O14786; FAM-RPARPAR peptide binding to NRP-1; inhibition, % at 25 µM; actives 0.85% (n = 360,000); AID 602438, 2012;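 active = inhibition or corrected inhibition above about 18%, plus a signal ratio from 0.5 to 1.5, limit read from the data, passing the limit was not always enough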
# ADAM10 confirm: human ADAM10 inhibitors, confirmation, biochemical, QFRET, triplicate; inhibition, % at 6.95 µM; actives 1% (n = 2,100); ADAM10 QFRET peptide cleavage, EDANS fluorescence; shares compounds with ADAM10 inh;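 active = inhibition above about 20% chosen separately for each screening run, limit read from the data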;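 also: 0% = DMSO wells and 100% = marimastat wells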
# ADAM17 ctr: ADAM17 inhibitors, counter-screen for ADAM10 exosite inhibitor project, biochemical, QFRET, high throughput; ADAM17 QFRET peptide cleavage, EDANS fluorescence; inhibition, % at 6.95 µM; shares compounds with ADAM10 inh; actives 0.5% (n = 2,100); AID 743214, 2013;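 active = mean triplicate inhibition above the solvent-only control wells' mean plus 3 SD, cut at about 12% in these data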;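 also: 0% = DMSO wells and 100% = marimastat wells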
# ADAM10 ctr: ADAM10 inhibitors, counter-screen for ADAM17 exosite inhibitor project, biochemical, FRET, human ADAM10; shares compounds with ADAM17 inh; recombinant ADAM10, EDANS/DABCYL FRET peptide cleavage, 3 h; inhibition, % at 6.95 µM; actives 47% (n = 2,900); AID 743256, 2014;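 active = mean inhibition over the triplicate runs exceeds the activity threshold set in the earlier primary screen, cut at about 20% in these data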;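 also: 0% = DMSO wells and 100% = marimastat wells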
# ADAM17 confirm: ADAM17 inhibitors, hit retest, confirmation, biochemical, QFRET peptide cleavage. shares compounds with ADAM17 inh. recombinant ADAM17, EDANS/DABCYL QFRET peptide cleavage. inhibition, % at 6.95 µM. actives 65% (n = 2,900). AID 743257, 2014;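 active = mean inhibition across replicates above the hit cutoff set in the primary screen, cut at about 8.5% in these data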;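 also: 0% = DMSO wells and 100% = marimastat wells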
# * marks the source's active call; other numbers are inactive results; / = not tested or not shown. In the library only some 2.4% were active in any assay of this set; here they are far more common.
SMILES,A3A deaminase,ADAM17 inh,ADAM10 inh,A3G deaminase,CendR NRP1 mod,ADAM10 confirm,ADAM17 ctr,ADAM10 ctr,ADAM17 confirm
Cc1ccc(S(=O)(=O)c2cccc(S(=O)(=O)N3CCOCC3)c2)cc1S(=O)(=O)N1CCOCC1,0,-4,-5,-3,0,/,/,/,/
CC(C)(C)c1ccc(-c2nnc(SCC(=O)Nc3ccc(S(=O)(=O)Nc4nccs4)cc3)n2-c2ccc(Cl)cc2)cc1,/,13*,27*,/,/,11,2,27*,16*
Nc1[nH]c(C(=O)c2ccc(Br)cc2)c(-c2ccc(Cl)cc2)c1C(=O)NCCc1c[nH]c2ccccc12,/,-3,-10,/,/,/,/,/,/
O=C(Nc1ccc(OC(F)F)cc1)Nc1cccc(C(F)(F)F)c1,-1,10*,25*,-10,-4,2,0,31*,16*
COC(=O)c1ccc2nc(-c3cccc(Br)c3)c(Cc3cccc(Cl)c3)n2c1,/,3,-25,/,/,/,/,/,/
C[C@H]1C(C(=O)N(C)C2CCCCC2)=Cc2c(n(-c3ccc(F)cc3)c(=O)n2CCCOc2ccccc2)C=C1c1ccccc1,/,-9,-36,/,/,/,/,/,/
CCCCCCn1c(=O)n2n(c1=O)[C@@H]1CN(S(=O)(=O)c3ccc(C)cc3)C[C@]1(O)[C@@H](OC(=O)NCc1ccccc1)C2,/,9.9*,22*,/,-17,4,1,33*,16*
O=C1OCCN1C(=O)[C@H]1[C@H](c2ccc([N+](=O)[O-])cc2)C(c2ccc(F)cc2)=NN1c1ccc(Br)cc1,1,9.2*,22*,-3,-17,14,4,20*,13*
CCCCCCCC/C=C\CCCCCCCC(=O)NCCO,0,-2,-6,-6,-6,/,/,/,/
Clc1ccc(-n2ncc3c(NCc4cccs4)ncnc32)cc1,2,-4,2,0,-4,/,/,/,/
COc1cccc(C(=O)NC(=S)Nc2ccc(N3CCCC3)cc2)c1,-1,12*,32*,-5,14,6,2,14,11*
CC(O)(c1ccccc1)c1nc(-c2cc3ccccc3o2)cs1 (centres undefined),/,8.7*,26*,/,-20,13,4,30*,15*
COc1ccc(N(CC(=O)Nc2ccc(F)cc2)S(=O)(=O)c2ccccc2[N+](=O)[O-])c(OC)c1,-4,11*,25*,-6,0,2,1,32*,14*
CN1CCS/C1=C\C=C1/SC(=S)N(CC(=O)O)C1=O,/,10*,25*,/,135,2,0,17,11*
C/C(=N\N=C1\NC(=O)CC(C(=O)O)S1)c1cccs1 (centres undefined),-2,-2,1,-2,-7,/,/,/,/
CCCCN1CCN(C(=O)c2cn(C(C)c3ccccc3)nn2)CC1 (centres undefined),/,-1,3,/,/,/,/,/,/
Cc1ccc(C2CC2C(=O)NNC(=S)Nc2cccc(Cl)c2)cc1 (centres undefined),-2,22*,39*,-6,-4,7,1,24*,11*
CN(c1ccc(C(=O)NCCSCc2ccc(Cl)cc2)cc1)S(=O)(=O)c1ccccc1,4,18*,28*,3,1,6,2,36*,15*
COc1cc(-c2nnc(COc3ccc4ccccc4c3)o2)cc(OC)c1OC,-4,10*,21*,-5,4,8,3,22*,15*
CC[C@H](C(=O)Nc1ccccc1N1CCCC1)c1ccccc1,/,-1,5,/,/,/,/,/,/
COc1cc(NC(=O)CN2C(=O)C(c3ccccc3)=NC23CCCCCC3)cc(OC)c1,-2,8.7*,30*,-7,11,2,1,6,5
Cc1ccc(S(=O)(=O)N2C[C@H]3n4c(=O)ccc(=O)n4C[C@H](OC(=O)NCc4ccccc4)[C@@]3(O)C2)cc1,/,-6,-13,/,9,/,/,/,/
Cc1ccc(CSCCNC(=O)c2ccc(N(C)S(=O)(=O)c3ccccc3)cc2)cc1,-2,2,15,3,4,/,/,/,/
COc1ccc(NC(=O)CCOc2cc(C)ccc2C)cc1S(=O)(=O)N1CCCCC1,0,12*,24*,-5,-14,2,1,9,9.2*
COC(=O)[C@]12C[C@H](CC(=O)NCc3cccc(C(F)(F)F)c3)C(=O)N(Cc3ccccc3)C1=C[C@H](C1CCCC1)O[C@@H]2C,/,6,13,/,/,/,/,/,/
CCOC(=O)C1(Cc2ccccc2)CCN(Cc2ccc(C(F)(F)F)cc2)CC1,/,1,-2,/,/,/,/,/,/
CC(C)C[C@H](NC(=O)c1[nH]cnc1C(=O)N[C@@H](C)C(=O)OCc1ccccc1)C(=O)OC(C)(C)C,-3,14*,29*,-4,-24,4,2,39*,21*
Cc1ccccc1C(=O)OCC(=O)Nc1cccc(S(=O)(=O)N2CCCCC2)c1,/,2,-3,/,-25,/,/,/,/
C=CCOC(=O)N[C@@H](c1coc2ccccc2c1=O)[C@@H](C)/C=C/CC(=O)OC,/,-2,-7,/,/,/,/,/,/
O=S(=O)(NCC(Nc1ccc(Cl)cc1)c1ccccc1)c1ccccc1 (centres undefined),-2,26*,53*,-6,-6,11,3,46*,22*

# Bioassay records deposited in PubChem BioAssay by several laboratories.
